These results are taken from the supplement of paper PMC11006884.

About 6,500 targets were measured; listed, in parts, are those with a hit and a random draw of the rest. About 2% of all pairs of compound and target were hits. A number with no mark means an inactive call.

Chain of UniProt Q9HAU5 (Q9HAU5 whole entry, looked up): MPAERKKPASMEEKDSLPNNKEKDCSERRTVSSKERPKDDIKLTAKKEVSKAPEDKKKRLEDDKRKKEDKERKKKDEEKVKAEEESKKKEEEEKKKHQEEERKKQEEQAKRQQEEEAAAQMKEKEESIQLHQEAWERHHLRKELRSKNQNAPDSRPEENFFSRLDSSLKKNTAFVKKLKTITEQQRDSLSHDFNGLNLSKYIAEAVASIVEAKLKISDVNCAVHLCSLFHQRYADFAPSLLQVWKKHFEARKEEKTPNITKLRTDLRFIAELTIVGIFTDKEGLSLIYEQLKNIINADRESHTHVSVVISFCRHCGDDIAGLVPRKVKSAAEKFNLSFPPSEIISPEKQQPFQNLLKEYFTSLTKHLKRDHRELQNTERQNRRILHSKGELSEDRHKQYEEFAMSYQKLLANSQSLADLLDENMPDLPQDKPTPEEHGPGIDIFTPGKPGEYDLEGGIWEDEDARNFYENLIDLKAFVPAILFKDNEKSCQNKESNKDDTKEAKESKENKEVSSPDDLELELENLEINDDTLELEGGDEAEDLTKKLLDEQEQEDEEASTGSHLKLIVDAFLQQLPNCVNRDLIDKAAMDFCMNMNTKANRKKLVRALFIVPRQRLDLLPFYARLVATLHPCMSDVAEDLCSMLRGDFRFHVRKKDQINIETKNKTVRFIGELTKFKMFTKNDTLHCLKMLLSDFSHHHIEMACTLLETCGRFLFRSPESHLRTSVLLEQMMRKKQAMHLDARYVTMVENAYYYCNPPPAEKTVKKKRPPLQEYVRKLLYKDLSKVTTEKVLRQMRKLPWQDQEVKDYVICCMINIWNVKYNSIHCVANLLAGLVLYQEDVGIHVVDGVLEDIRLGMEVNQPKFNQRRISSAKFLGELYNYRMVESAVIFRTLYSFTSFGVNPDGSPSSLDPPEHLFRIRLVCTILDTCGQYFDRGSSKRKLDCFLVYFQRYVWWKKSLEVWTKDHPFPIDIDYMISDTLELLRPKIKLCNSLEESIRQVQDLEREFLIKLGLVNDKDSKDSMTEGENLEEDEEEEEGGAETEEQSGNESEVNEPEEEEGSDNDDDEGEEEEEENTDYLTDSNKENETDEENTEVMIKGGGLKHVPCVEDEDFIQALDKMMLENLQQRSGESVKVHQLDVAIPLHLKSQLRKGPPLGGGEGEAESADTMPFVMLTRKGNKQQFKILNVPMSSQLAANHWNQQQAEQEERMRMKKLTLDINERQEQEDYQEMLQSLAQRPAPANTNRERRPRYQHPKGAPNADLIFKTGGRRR
Chain of UniProt Q9HA77 (Q9HA77 whole entry): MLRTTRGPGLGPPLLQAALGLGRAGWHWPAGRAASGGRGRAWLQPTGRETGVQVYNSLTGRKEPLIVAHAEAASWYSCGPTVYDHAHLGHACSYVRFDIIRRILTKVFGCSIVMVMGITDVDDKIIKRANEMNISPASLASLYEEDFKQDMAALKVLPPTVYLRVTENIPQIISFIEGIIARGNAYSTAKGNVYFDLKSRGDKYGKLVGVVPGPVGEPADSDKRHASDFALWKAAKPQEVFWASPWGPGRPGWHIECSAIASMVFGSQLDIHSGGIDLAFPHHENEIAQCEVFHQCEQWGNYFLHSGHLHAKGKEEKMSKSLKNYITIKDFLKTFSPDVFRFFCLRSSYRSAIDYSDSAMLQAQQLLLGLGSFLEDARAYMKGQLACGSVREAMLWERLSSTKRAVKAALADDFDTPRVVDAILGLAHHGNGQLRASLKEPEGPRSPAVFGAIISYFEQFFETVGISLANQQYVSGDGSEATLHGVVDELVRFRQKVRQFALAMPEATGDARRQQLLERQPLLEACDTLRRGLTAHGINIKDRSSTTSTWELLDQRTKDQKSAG
Chain of UniProt Q9Y613 (Q9Y613 whole entry, looked up): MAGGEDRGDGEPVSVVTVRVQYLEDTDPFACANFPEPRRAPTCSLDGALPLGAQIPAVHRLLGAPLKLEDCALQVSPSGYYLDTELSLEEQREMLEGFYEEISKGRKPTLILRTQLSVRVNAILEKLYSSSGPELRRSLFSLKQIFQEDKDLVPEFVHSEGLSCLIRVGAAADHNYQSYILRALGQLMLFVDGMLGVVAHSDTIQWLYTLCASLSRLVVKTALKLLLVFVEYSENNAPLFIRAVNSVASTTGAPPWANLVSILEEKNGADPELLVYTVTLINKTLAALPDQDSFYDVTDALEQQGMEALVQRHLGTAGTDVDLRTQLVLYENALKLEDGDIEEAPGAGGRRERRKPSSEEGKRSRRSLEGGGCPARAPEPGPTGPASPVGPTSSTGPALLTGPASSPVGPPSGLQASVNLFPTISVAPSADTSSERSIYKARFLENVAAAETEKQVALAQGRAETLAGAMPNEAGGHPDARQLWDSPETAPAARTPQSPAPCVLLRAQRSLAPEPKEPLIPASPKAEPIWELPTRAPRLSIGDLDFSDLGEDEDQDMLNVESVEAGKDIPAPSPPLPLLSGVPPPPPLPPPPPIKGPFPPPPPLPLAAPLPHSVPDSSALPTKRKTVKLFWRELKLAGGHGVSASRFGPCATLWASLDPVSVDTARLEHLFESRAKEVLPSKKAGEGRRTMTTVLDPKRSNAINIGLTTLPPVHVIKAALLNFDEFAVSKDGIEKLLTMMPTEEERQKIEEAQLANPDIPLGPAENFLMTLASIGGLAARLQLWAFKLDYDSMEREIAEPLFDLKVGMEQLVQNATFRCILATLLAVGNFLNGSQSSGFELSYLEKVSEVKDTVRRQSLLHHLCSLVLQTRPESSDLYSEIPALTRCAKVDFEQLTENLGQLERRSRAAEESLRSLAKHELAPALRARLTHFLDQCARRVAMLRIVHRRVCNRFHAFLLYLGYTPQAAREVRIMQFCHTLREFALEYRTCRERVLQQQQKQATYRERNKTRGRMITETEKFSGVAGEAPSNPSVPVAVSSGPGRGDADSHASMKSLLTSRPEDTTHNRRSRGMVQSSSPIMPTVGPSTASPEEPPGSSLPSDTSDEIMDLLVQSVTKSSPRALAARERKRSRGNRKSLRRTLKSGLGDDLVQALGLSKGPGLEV
Chain of UniProt Q9NZB2 (Q9NZB2 whole entry, looked up): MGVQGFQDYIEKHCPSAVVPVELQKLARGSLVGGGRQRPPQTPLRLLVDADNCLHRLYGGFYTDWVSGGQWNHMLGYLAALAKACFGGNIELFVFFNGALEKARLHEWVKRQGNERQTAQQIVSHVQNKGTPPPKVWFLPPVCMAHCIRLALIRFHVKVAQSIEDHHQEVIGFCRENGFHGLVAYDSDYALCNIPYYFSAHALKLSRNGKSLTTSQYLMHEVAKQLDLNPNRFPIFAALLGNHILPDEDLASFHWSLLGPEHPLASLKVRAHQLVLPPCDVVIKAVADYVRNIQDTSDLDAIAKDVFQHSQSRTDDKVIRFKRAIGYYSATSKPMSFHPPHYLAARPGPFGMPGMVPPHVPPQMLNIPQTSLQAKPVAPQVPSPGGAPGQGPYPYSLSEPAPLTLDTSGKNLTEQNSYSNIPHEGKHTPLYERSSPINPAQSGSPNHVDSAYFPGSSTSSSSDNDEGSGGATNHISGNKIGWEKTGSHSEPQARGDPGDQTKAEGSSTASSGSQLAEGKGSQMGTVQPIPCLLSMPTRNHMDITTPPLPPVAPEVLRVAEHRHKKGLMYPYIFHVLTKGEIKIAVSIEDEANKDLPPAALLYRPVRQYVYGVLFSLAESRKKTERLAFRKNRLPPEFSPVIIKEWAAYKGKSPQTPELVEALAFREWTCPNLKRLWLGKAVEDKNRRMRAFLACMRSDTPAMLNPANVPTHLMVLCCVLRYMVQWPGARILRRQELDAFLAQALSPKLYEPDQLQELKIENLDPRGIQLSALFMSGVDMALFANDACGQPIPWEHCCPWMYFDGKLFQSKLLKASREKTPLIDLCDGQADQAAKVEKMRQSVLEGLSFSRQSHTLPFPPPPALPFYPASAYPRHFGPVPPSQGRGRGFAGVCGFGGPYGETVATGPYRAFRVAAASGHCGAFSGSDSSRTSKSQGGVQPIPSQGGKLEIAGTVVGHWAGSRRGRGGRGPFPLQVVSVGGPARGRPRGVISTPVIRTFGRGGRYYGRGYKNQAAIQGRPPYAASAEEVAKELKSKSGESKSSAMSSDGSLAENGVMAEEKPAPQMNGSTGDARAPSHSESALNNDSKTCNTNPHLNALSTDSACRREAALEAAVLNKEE
Chain of UniProt Q9HB71 (Q9HB71 whole entry): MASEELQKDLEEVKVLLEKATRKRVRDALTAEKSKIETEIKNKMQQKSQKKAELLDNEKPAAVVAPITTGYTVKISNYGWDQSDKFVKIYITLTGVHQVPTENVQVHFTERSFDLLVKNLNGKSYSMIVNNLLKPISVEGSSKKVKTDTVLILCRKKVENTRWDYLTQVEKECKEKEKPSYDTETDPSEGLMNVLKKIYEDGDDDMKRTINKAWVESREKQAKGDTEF
Chain of UniProt Q9NT62 (Q9NT62 whole entry, looked up): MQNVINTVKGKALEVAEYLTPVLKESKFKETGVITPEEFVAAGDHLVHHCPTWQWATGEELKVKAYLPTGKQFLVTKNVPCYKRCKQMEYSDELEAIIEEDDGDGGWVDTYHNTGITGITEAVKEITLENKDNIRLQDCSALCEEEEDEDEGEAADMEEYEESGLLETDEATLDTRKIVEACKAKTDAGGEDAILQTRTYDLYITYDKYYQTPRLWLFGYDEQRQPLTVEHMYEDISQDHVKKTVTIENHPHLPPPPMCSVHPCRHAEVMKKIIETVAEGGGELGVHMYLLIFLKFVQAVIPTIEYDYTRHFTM
Chain of UniProt Q9UBE0 (Q9UBE0 whole entry): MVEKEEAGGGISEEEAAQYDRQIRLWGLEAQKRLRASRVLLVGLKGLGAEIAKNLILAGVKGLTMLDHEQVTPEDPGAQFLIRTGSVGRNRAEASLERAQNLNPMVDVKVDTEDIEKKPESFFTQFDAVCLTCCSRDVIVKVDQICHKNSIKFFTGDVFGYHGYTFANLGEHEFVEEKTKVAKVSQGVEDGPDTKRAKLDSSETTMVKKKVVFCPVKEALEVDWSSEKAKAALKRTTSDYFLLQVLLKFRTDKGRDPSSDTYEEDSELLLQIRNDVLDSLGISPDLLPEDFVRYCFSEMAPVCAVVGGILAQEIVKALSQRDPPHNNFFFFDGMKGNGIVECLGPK

Compound in this experiment: COC(=O)C#Cc1ccccc1 [methyl 3-phenylpropiolate]
Nature of the experiment: log2 ratio of iodoacetamide-alkyne labeling of the cysteine site, DMSO over compound (competition); higher = stronger covalent engagement of the cysteine by the compound, active = 1 or more. The conditions noted are these: 500 µM; treatment time 1 h; system: HEK293T cell lysate. In short, it runs like this:
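For each cysteine, the log2 competition ratio is mean control-channel reporter intensity over mean compound-channel reporter intensity. HEK293T lysate (2 mg/mL) was exposed to vehicle or electrophile (500 µM, 1 h, ambient temperature), labelled with iodoacetamide alkyne (1 h), clicked to sCIP-TMT reagents, digested overnight with trypsin at 37 °C, streptavidin-enriched and analysed by Orbitrap Eclipse LC-MS/MS with FAIMS and FragPipe. Cysteines quantified in only one of three replicates, each with duplicate channels, were excluded.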
In the case of OSBPL3 C203 (UniProt Q9H4L5), the “log2 ratio of iodoacetamide-alkyne labeling” value (“log2 ratio” for short) is 0.76.

Turning to LARS C573 (UniProt Q9P2J5), the “log2 ratio” value was 0.342. In the case of RCC2 C428 (UniProt Q9P258), the “log2 ratio” value was 0.696. The result for TES C196 (UniProt Q9UGI8) reads 0.308. The result for EIF2B3 C64 (UniProt Q9NR50) reads 0.548.

For the target GNL3 C234 (UniProt Q9BVP2), the “log2 ratio” value was 0.259. In the case of TBCD C1175 (UniProt Q9BTW9) it was 0.204; in that of EXOC6B C68 (UniProt Q9Y2D4), -0.0384. For MED17 C110 (UniProt Q9NVC6), the “log2 ratio” value is 0.34. Consider MAGED2 C516 (UniProt Q9UNF1), for which the “log2 ratio” value was 0.293.

Regarding TNKS1BP1 C1337 (UniProt Q9C0C2), the “log2 ratio” value was 1.01 (active). The result for CARS2 C526 (UniProt Q9HA77) reads 0.206; that for SAE1 C214 (UniProt Q9UBE0), 0.502; that for LARS C554 (UniProt Q9P2J5), 1.74 (active). In the case of GNE C357 (UniProt Q9Y223) it was 0.234.

Consider CACYBP C173 (UniProt Q9HB71), for which the “log2 ratio” value was 0.182.

ITSN2 C810 (UniProt Q9NZM3): the “log2 ratio” value was 0.0149. The result for AASS C87 (UniProt Q9UDR5) reads 0.102; that for NCDN C4 (UniProt Q9UBB6), 1.66 (active). For HNRNPUL1 C291 (UniProt Q9BUJ2), the “log2 ratio” value is 0.483.

Consider CPSF3 C655 (UniProt Q9UKF6), for which the “log2 ratio” value is 0.293.

As to ATG3 C182 (UniProt Q9NT62), the “log2 ratio” value was 0.632. Regarding RCL1 C13 (UniProt Q9Y2P8), the “log2 ratio” value was -0.0901. The result for TANC1 C131 (UniProt Q9C0D5) reads 0.487; that for DDA1 C25 (UniProt Q9BW61), 0.36; that for UPF2 C1107 (UniProt Q9HAU5), 0.18. As to AFG3L2 C525 (UniProt Q9Y4W6), the “log2 ratio” value is 0.198. As for MACF1 C5049 (UniProt Q9UPN3), the “log2 ratio” value is 0.311. In the case of FHOD1 C31 (UniProt Q9Y613), the “log2 ratio” value was 0.248. The result for FTO C326 (UniProt Q9C0B1) reads 0.0865; that for SMARCAD1 C772 (UniProt Q9H4L7), 1 (active). Take RNF126 C229 (UniProt Q9BV68): the “log2 ratio” value is -0.457. FAM169A C138 (UniProt Q9Y6X4): the “log2 ratio” value was 0.201. In the case of OSTC C14 (UniProt Q9NRP0) it was 0.193. Regarding DLGAP4 C736 (UniProt Q9Y2H0), the “log2 ratio” value was 0.69. The result for UTP6 C175 (UniProt Q9NYH9) reads 1.62 (active); that for ANKFY1 C675 (UniProt Q9P2R3), 0.216; that for POLE4 C84 (UniProt Q9NR33), -0.0179.

On to NIT2 C146 (UniProt Q9NQR4), for which the “log2 ratio” value was 0.119. In the case of FAM120A C531 (UniProt Q9NZB2) it was 1.68 (active).
